In PubChem BioAssay AID2685 (National Center for Advancing Translational Sciences (NCATS), 2010):
The campaign covered roughly 320,000 compounds. About 2,100 (0.66%) were called active. Inconclusive results (about 53%) are left out. The call rests on the fitted dose curve; in most records, active means well fitted inhibition curve with a large enough effect in the signal ratio, with a control signal flat (not every such curve was filed as active); inconclusive means small, poorly fitted or top-dose-only effect, or effect the other way, or a change in a side signal; inactive means flat fitted curve, though single readings scatter; the % refers to the signal ratio. Only a selection was taken, and actives are over-represented in it overall.

assay: qHTS Assay for Lipid Storage Modulators in Drosophila S3 Cells; conditions: BODIPY lipid droplet fluorescence, 18-24 h, cells fed with added oleic acid; cell number change: measured here: cell count max response; series mostly up to 46.1 µM; lipid storage change, negative = inhibition: at the top concentration;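 on cell number change: cells counted by Cell Tracker Red CMTPX staining in the red channel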; on lipid storage change, negative = inhibition: on the % scale 0 is the no-effect control and ±100 the full control effect
How it was run: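 Drosophila S3 cells got compounds at several concentrations plus oleic acid (400 uM solution). Laser-scanning cytometry with 488 nm excitation read lipid droplets at 500-530 nm and cells at 575-640 nm. Percent activity was relative to 20 uM Triacsin C.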
Potency means the concentration at half of the fitted maximal effect.

| SMILES | lipid storage change, negative = inhibition | cell number change [%] | Potency | outcome |
| --- | --- | --- | --- | --- |
| Cc1cccc(NC(=O)CCNC(=O)c2ccccc2Cl)n1 |  |  |  | inactive |
| NS(=O)(=O)c1ccc(CNC(=S)NC2CCCCC2)cc1 | -3.85% (inactive) | -8.89 |  |  |
| COc1cc([N+](=O)[O-])ccc1N/C=C/C(=O)c1cccs1 |  | -11.2 | 11.6 µM (active) |  |
| CCc1cccc(NC(=O)c2ccc3c(=O)n4c(nc3c2)CCCCC4)c1 | 5.18% (inactive) | -2.31 |  |  |
| Cc1cc(Oc2nnnn2-c2ccccc2)ccc1Cl |  |  |  | inactive |
| COc1ccc(-c2noc(CSc3nc4ccccc4c(=O)n3-c3ccc(C)cc3)n2)cc1 | -0.476% (inactive) | 13.3 |  |  |
| CCOC(=O)C1Cc2ccccc2C(=O)O1 (stereo not given) |  | 3.62 |  | inactive |
| CNC(=O)c1ccc(NC(=O)Cc2ccc(S(=O)(=O)N3CCOCC3)s2)cc1 |  |  |  | inactive |
| O=C(Nc1cccc(S(=O)(=O)N2CCCCC2)c1)c1ccccn1 | 0.112% (inactive) | 20.1 |  |  |
| CCOc1ccc(N2CC(C(=O)NCc3nnnn3-c3ccc(C)c(C)c3)CC2=O)cc1 (stereo not given) |  | 12.6 |  | inactive |
| CCOCCCNC(=O)c1ccc2c(c1)N=C(CC)c1cc(Br)ccc1S2 | 1.52% (inactive) | 13.2 |  |  |
| CCOC(=O)c1c(NC(=O)C2CC2)sc2c1CC(C)(C)OC2 | -4.23% (inactive) | 0.857 |  |  |
| Cc1cc(F)c(F)c(C(=O)NC2CC2)c1Cl |  |  | 9.2 µM (active) |  |
| CCOc1ncccc1C(=O)N(CC)CC(=O)Nc1ccc(NC(C)=O)cc1 | 8.07% (inactive) | 4.04 |  |  |
| CC(=O)c1cccc(NC(=O)COc2ccc(S(=O)(=O)N3CCCCC3)cc2)c1 | 13.1% (inactive) | 12.3 |  |  |
| O=Cc1c(Cl)nc2ccccn12 | -10.1% (inactive) | -2.46 |  |  |
| CN1CCC(N(C)C(=O)c2ccc(Cl)c(S(=O)(=O)N3CCCCC3)c2)CC1 |  | -2.26 | 14.6 µM (active) |  |
| COc1ccc(CN2C(=O)c3cccnc3C2=O)cc1S(=O)(=O)N(C)c1ccc(C)cc1 |  | 8.02 |  | inactive |
| COc1ccc(NC(=O)CCn2c(=O)c3cccn3c3ccccc32)cc1 |  | -20.6 |  | inactive |
| COc1cc(CN(C(=S)NCC(=O)NC2CC2)C2CCCC2)cc(OC)c1OC | -7.95% (inactive) | 4.91 |  |  |
| O=C(NCCC1=CCCCC1)c1ccc(-n2cncn2)c([N+](=O)[O-])c1 |  | -27 |  | inactive |
| Cc1onc(-c2ccccc2Cl)c1C(=O)NCc1ccc(N2CCCC2=O)cc1 | 4.57% (inactive) | -1.75 |  |  |
| CC1(C)Cc2c(c(=S)nc(-c3ccccc3)n2CCOCCO)CO1 | 0.774% (inactive) | 4.5 |  |  |

| SMILES | lipid storage change, negative = inhibition | cell number change [%] | Potency | outcome |
| --- | --- | --- | --- | --- |
| CCc1nc2ccccc2n1CCC(=O)O | -5.95% (inactive) | -14.7 |  |  |
| CC(Oc1cc2oc(=O)c3c(c2cc1Cl)CCC3)C(=O)NCCCN1CCCC1=O (stereo not given) |  | -19.6 | 1.64 µM (active) |  |
| CCOC(=O)[C@@H]1[C@H]2COc3ccccc3[C@H]2N2C(=O)N(c3ccc(C(F)(F)F)cc3)C(=O)[C@]12C |  | 21.9 | 1.46 µM (active) |  |
| OCC[n+]1ccc(/C=C/c2c[nH]c3ccccc23)cc1 |  | -1.83 |  | inactive |
| COc1ccc(NC2CCCN(C(=O)CCN3CCCC3=O)C2)cc1 (stereo not given) | 8.07% (inactive) | 24.3 |  |  |
| S=C(NCCc1ccccc1)N1CCn2cccc2C1c1cccnc1 (stereo not given) | -3.98% (inactive) | -24.1 |  |  |
| Cc1cc(C)cc(NC(=O)N2CCCC2C(=O)NCc2ccco2)c1 (stereo not given) | 17.2% (inactive) | 4.2 |  |  |
| Cc1ccc(NC(=O)Cc2nn(C)c(=O)c3ccccc23)cc1F | -0.0108% (inactive) |  |  |  |
| O=C(CN1C(=O)NC2(CCCC2)C1=O)OCCOc1ccc(Cl)cc1Cl |  |  |  | inactive |
| CC(Cl)C(=O)Nc1cc(C(F)(F)F)ccc1N1CCOCC1 (stereo not given) | 10% (inactive) | -4.52 |  |  |
| O=C(NC1CCCC1)C(c1ccccc1)N(Cc1cccnc1)C(=O)Cc1cccs1 (stereo not given) | 17.7% (inactive) | -1.03 |  |  |
| CCn1c(SC)nc2cc(S(=O)(=O)N3CCCCC3)ccc21 | 1.06% (inactive) | -3.03 |  |  |
| CC1CN(C(=O)c2cccc(S(=O)(=O)N3CCN(c4ccccc4)CC3)c2)CC(C)O1 (stereo not given) | 13.5% (inactive) | 2.24 |  |  |
| O=C(Cc1ccccc1)Nc1nnc(-c2cccc([N+](=O)[O-])c2)s1 | 2.31% (inactive) | -4.06 |  |  |
| CCn1c(=S)[nH]c2cc(C(=O)OC)ccc2c1=O |  | 11.1 |  | inactive |
| C[n+]1ccc(/C=C/c2c[nH]c3ccccc23)cc1 |  | 5.59 | 4.11 µM (active) |  |
| CC12C(=O)N(n3cnnc3)C(=O)C1C1C=CC2C1 (stereo not given) |  | 2.58 | 18.4 µM (active) |  |
| O=C(NC1CCCCC1)C(c1ccc(F)cc1)N(Cc1ccco1)C(=O)Cn1nnc2ccccc21 (stereo not given) |  | 19.8 | 16.4 µM (active) |  |
| CC(=O)c1c(C)nn(-c2ccccc2)c1C |  | 16.2 |  | inactive |
| O=C(CSc1nnc(-c2ccncc2)n1CC1CCCO1)Nc1ccccc1Cl (stereo not given) |  | 2.31 |  | inactive |
| O=C(N=Nc1c(O)[nH]c2ccccc12)c1cccs1 |  | -7.18 |  | inactive |
| COc1cccc(C(=O)NCCS(=O)(=O)NCCc2ccc(OC)c(OC)c2)c1 |  |  |  | inactive |
| Cc1sc2nc(COC(=O)c3ccc(N4CCCC4)c([N+](=O)[O-])c3)[nH]c(=O)c2c1C | 11.9% (inactive) | 5.98 |  |  |

| SMILES | lipid storage change, negative = inhibition | cell number change [%] | Potency | outcome |
| --- | --- | --- | --- | --- |
| CCN1CCN(C(=S)c2ccc(Br)cc2)CC1 | -3.85% (inactive) | -1.28 |  |  |
| Clc1ccc(CNC2CCCC2)c(Cl)c1 | -3.52% (inactive) | -13.9 |  |  |
| Cc1ccc(P(=O)(OCCN2CCOCC2)C(C)(C)C)o1 (stereo not given) | -11.2% (inactive) | -0.698 |  |  |
| CCOC(=O)c1c2ccccc2[n+]([O-])n1CCO |  | -10.4 | 18.4 µM (active) |  |
| O=C(O)c1ccc(-c2nc(-c3ccc(Cl)c(Cl)c3)cs2)cc1 | 8.4% (inactive) | 6.89 |  |  |
| C=CCNC(=O)/C(C#N)=C\c1cc(Cl)c(O)c(OCC)c1 | -22% (inactive) | 2.03 |  |  |
| Cc1ccccc1-n1nc2c(c1NC(=O)c1cccs1)CS(=O)(=O)C2 |  |  |  | inactive |
| Cc1ccc(S(=O)(=O)NNC(=O)CCC(=O)Nc2ccccc2)cc1 | -16.6% (inactive) | 20.4 |  |  |
| COCc1nnc(NS(=O)(=O)c2ccc(C)cc2)s1 | 5.32% (inactive) | -2.98 |  |  |
| N=c1c(C(=O)NCCN2CCOCC2)cc2c(=O)n3ccccc3nc2n1CCc1ccccc1 |  | 15.8 |  | inactive |
| CCCNC(=O)C1CCN(S(=O)(=O)c2ccc3nc4c(c(C(=O)O)c3c2)CCCCC4)CC1 | 18.1% (inactive) | 4.41 |  |  |
| CC(=O)Nc1ccc(S(=O)(=O)Nc2nccc(C)n2)cc1 | 5.67% (inactive) | 1.57 |  |  |
| Cc1c2ccccc2nc2c(F)c(N(C)C)c(F)c(F)c12 | -15.5% (inactive) | -4.76 |  |  |
| S=C(Nc1ccccn1)Nc1ccccc1Cl | 15.4% (inactive) | -6.96 |  |  |
| Cc1[nH]c(=S)c(C#N)c(-c2ccccc2)c1C(=O)Nc1ccccc1 |  | -24.7 | 7.31 µM (active) |  |
| CC1=[N+]([O-])C(C)(C)CC(C)(C)c2ccccc21 |  | -21.9 | 25.9 µM (active) |  |
| N#C/C(=N\Nc1ccc(F)cc1)C(=N)N1CCCCCC1 | -5.17% (inactive) | 0.927 |  |  |
| CN(C)C(=O)c1cc(C(=O)c2ccccc2Br)c[nH]1 | 7.47% (inactive) | 10.8 |  |  |
| O=C(COc1ccc(/C=N/NC(=O)c2ccccc2Br)cc1)Nc1ccccc1 |  | -20.5 | 18.4 µM (active) |  |
| COc1ccc(CCNC(=O)C2CCN(c3nccc(C)n3)CC2)cc1 | 13.8% (inactive) | 5.66 |  |  |
| CCOc1ccc(-c2ccc(/C=C3/C(=N)N4C=CSC4=NC3=O)o2)c([N+](=O)[O-])c1 | -13.3% (inactive) | 4.83 |  |  |
| O=C(Cn1c(CSc2ccccc2)nc2ccccc21)Nc1ccccc1 | 2.53% (inactive) |  |  |  |
| Cc1nc(SCC(=O)NC(=O)NCCC(C)C)c2c(-c3cccs3)csc2n1 | 3.29% (inactive) | 8.46 |  |  |

| SMILES | lipid storage change, negative = inhibition | cell number change [%] | Potency | outcome |
| --- | --- | --- | --- | --- |
| O=C1C(Cl)=C(N2CCOCC2)C(=O)N1c1ccccc1F |  | -18.5 |  | inactive |
| COc1ccccc1C1C(C#N)=C(N)N(c2cccnc2)C2=C1C(=O)CC(C)(C)C2 (stereo not given) |  | -3.09 |  | inactive |
| Clc1ccc(OCc2nnc3n2CCCCC3)c(Cl)c1 | 4.84% (inactive) |  |  |  |
| O=S(=O)(NCc1ccccc1Cl)c1ccc(-n2cccn2)cc1 |  | -0.567 | 16.4 µM (active) |  |
| O=c1[nH]c2ccccc2nc1/C=C/c1ccc(F)cc1 |  | 28.9 | 9.2 µM (active) |  |
| Cc1cc(F)c(F)c(C(=O)N2CCC(C)CC2)c1Cl | 10.8% (inactive) | 0.433 |  |  |
| Cc1cc(C(=O)Nc2ccncc2)ccc1[N+](=O)[O-] |  | -15 |  | inactive |
| CN1CCN(C(=O)/C=C/c2ccc([N+](=O)[O-])o2)CC1 |  | -21.6 | 32.6 µM (active) |  |
| O=C(O)CC(C(=O)Nc1ccc(Cl)c(Cl)c1)C1CCCO1 (stereo not given) |  | 12.1 | 20.6 µM (active) |  |
| Cc1nn(CCCC(=O)NCc2ccc(Cl)cc2)c(C)c1[N+](=O)[O-] | 4.65% (inactive) |  |  |  |
| CN=C1S/C(=C\c2ccc(O)c(Br)c2)C(=O)N1C | -10.7% (inactive) | -7.22 |  |  |
| COc1ccc(-c2nnc3ccc(SCC(=O)Nc4cc(C)on4)nn23)cc1 | 0.462% (inactive) | 8.27 |  |  |
| Cc1ccc(NC(=O)C2(N(C(=O)Cn3nnnc3N)c3ccc(C)cc3)CCCCC2)cc1 |  | -7.84 |  | inactive |
| Cc1ccc(N=Nc2ccc(O)c3ncccc23)cc1 | 0.161% (inactive) | -11.6 |  |  |
| CC12CCC(c3c(C(=O)O)nn(-c4ccc(F)cc4)c31)C2(C)C (stereo not given) |  | -9.61 | 16.4 µM (active) |  |
| COC(=O)/C=C/C(=O)Nc1cccnc1 | 6.84% (inactive) | -5.59 |  |  |
| O=C(CN(C(=O)CCC(=O)Nc1nccs1)c1ccc2c(c1)OCO2)NCc1ccccc1 |  |  |  | inactive |
| O=C(NCC(F)(F)F)Nc1nnc(C(F)(F)F)s1 |  | 0.475 |  | inactive |
| CCOc1ccc(-n2ccnc(SCC(=O)NCCc3ccccc3)c2=O)cc1 |  | -8.43 |  | inactive |
| CCN(CC)S(=O)(=O)c1ccc(C(=O)NCCOC(=O)c2ccc(F)cc2F)cc1 |  |  | 4.61 µM (active) |  |
| Cc1cc(=O)n2nc(N3CCCC(C(=O)NCc4cccc(Br)c4)C3)sc2n1 (stereo not given) |  |  |  | inactive |
| CC(O)CCc1nc2ccc(C(=O)O)cc2[nH]1 (stereo not given) | -7.1% (inactive) | 3.44 |  |  |
| COc1ccc(-c2csc3ncn(-c4cccc(C)c4)c(=O)c23)cc1OC | 9.43% (inactive) | 14.7 |  |  |
